Assay results as given in the supplement of paper PMC7726561.
In all, about 1,100 sequences were measured (“thermal melting temperature (Tm) of peptide-HLA complex”: median about 58, lowest 2% from about 42 on). Only a selection was taken, and the lowest values are over-represented in it overall.

B1: unnamed (peptide)
chain: LLVDVEPKV
B2: unnamed (peptide)
chain: QMISRIEYV
B3: unnamed (peptide)
chain: KLTENLVAL
B4: unnamed (peptide)
chain: FLNKEITSV
B5: unnamed (peptide)
chain: TLLTFFHEL
B6: unnamed (peptide)
chain: YLPEDFIRV
B7: unnamed (peptide)
chain: FVMETFVHL
B8: unnamed (peptide)
chain: ILTEAIKAA
B9: unnamed (peptide)
chain: TLLTDPPTA
B10: unnamed (peptide)
chain: VMFGGKQVVV
B11: unnamed (peptide)
chain: KLFNEFIQL
B12: unnamed (peptide)
chain: SLYSQVHQI
B13: unnamed (peptide)
chain: NLYEEWTQV
B14: unnamed (peptide)
chain: VLMTQQPRPVL
B15: unnamed (peptide)
chain: YLTAFTKNL
B16: unnamed (peptide)
chain: GLPRFGIEMV
B17: unnamed (peptide)
chain: KQTDLEITV
B18: unnamed (peptide)
chain: RVISELQEA
B19: unnamed (peptide)
chain: NVIERLQEA
B20: unnamed (peptide)
chain: AQFEHTILL
B21: unnamed (peptide)
chain: QLAQFVHEV
B22: unnamed (peptide)
chain: ALADFAELLRA
B23: unnamed (peptide)
chain: NLLEIAPHL
B24: unnamed (peptide)
chain: SLLDPVPEV
B25: unnamed (peptide)
chain: ELMEQVPHI
B26: unnamed (peptide)
chain: TLSQAIVKV
B27: unnamed (peptide)
chain: RIIDTVAQV
B28: unnamed (peptide)
chain: GLVDKLQAL
B29: unnamed (peptide)
chain: KVLGIVVGV
B30: unnamed (peptide)
chain: NQIEDNDDFQL
B31: unnamed (peptide)
chain: NLIPILKTV
B32: unnamed (peptide)
chain: SQTFVNPHV
B33: unnamed (peptide)
chain: YLLTESSKL
B34: unnamed (peptide)
chain: YLWPRGSPAL
B35: unnamed (peptide)
chain: FLDDVVHSL
B36: unnamed (peptide)
chain: SLHEFLVNL
B37: unnamed (peptide)
chain: RLMNDMTAV
B38: unnamed (peptide)
chain: SLLDGHFVL
B39: unnamed (peptide)
chain: RLLDGAFKL
B40: unnamed (peptide)
chain: VLIDYQRNV
B41: unnamed (peptide)
chain: FLSSVIQNL
B42: unnamed (peptide)
chain: QLYNQIIKL
B43: unnamed (peptide)
chain: IQDFEMPTV
B44: unnamed (peptide)
chain: VMLDVPIRL
B45: unnamed (peptide)
chain: HLIDDLLAA
B46: unnamed (peptide)
chain: ALFPAPLAQI
B47: unnamed (peptide)
chain: NIIELVHQV
B48: unnamed (peptide)
chain: KLGDFGLLV
B49: unnamed (peptide)
chain: FLNPDEVHAI
B50: unnamed (peptide)
chain: FLMENGSITSI
B51: unnamed (peptide)
chain: YLSGIAHFL
B52: unnamed (peptide)
chain: SLAQYLINA
B53: unnamed (peptide)
chain: TIPEAFRGV
B54: unnamed (peptide)
chain: KLLWTTSRV
B55: unnamed (peptide)
chain: RVIGTLEEV
B56: unnamed (peptide)
chain: YLDEDTIYHL
B57: unnamed (peptide)
chain: AALEEADKMFL
B58: unnamed (peptide)
chain: SVTSEGIKAV
B59: unnamed (peptide)
chain: TVADKIHSV
B60: unnamed (peptide)
chain: KMDEVLYSI
B61: unnamed (peptide)
chain: RLAEVGQYEQV
B62: unnamed (peptide)
chain: TLIGLSIKV
B63: unnamed (peptide)
chain: SVAEGRALMSV
B64: unnamed (peptide)
chain: FQVDEIYTV
B65: unnamed (peptide)
chain: ILDQKVALL
B66: unnamed (peptide)
chain: ILDQKINEV
B67: unnamed (peptide)
chain: VILESDPQQVV
B68: unnamed (peptide)
chain: IIADMDKWTV
B69: unnamed (peptide)
chain: SMGQLPHTV
B70: unnamed (peptide)
chain: ALERLLPQV
B71: unnamed (peptide)
chain: KLYQEVEIASV
B72: unnamed (peptide)
chain: SLLPFLKAV

What follows are sequences tested against HLA-A*02:01 (assay: thermal melting temperature (Tm) of peptide-HLA complex; higher = more thermostable pHLA complex). Conditions: C1R-A*02:01.
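Note: lysates heated 10 min at 37–73 °C, complexes pulled down with pan-HLA I antibody, peptide signal by DIA-MS relative to 37 °C, Tm where half the complex is unfolded.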

Sequence	thermal melting temperature
B39	49.9 °C
B25	48.9 °C
B18	40.7 °C
B10	57.5 °C
B61	56.3 °C
B68	54.6 °C
B7	57 °C
B50	58.2 °C
B6	61.4 °C
B14	48.8 °C
B65	41.7 °C
B64	56 °C
B31	56 °C
B17	57.5 °C
B21	62.3 °C
B56	45.2 °C
B4	59.6 °C
B34	41.3 °C
B1	55.5 °C
B20	58.1 °C
B43	50.9 °C
B38	40.1 °C
B51	62 °C
B13	59.9 °C

Sequence	thermal melting temperature
B19	57.2 °C
B53	46.3 °C
B58	46 °C
B70	59.2 °C
B59	55.7 °C
B8	59.3 °C
B62	56.7 °C
B23	52.1 °C
B60	59 °C
B46	62.7 °C
B63	56.8 °C
B37	58.9 °C
B33	55.2 °C
B16	60.1 °C
B22	62 °C
B15	60.8 °C
B26	54.1 °C
B57	53.3 °C
B42	56.1 °C
B55	57.6 °C
B9	59.5 °C
B27	60.6 °C
B3	59 °C
B72	61.9 °C

Sequence	thermal melting temperature
B69	41.4 °C
B28	55.6 °C
B47	57.1 °C
B12	60.2 °C
B41	58.3 °C
B44	55.9 °C
B52	56.7 °C
B11	57.8 °C
B32	57.8 °C
B24	62.5 °C
B5	57.4 °C
B71	61 °C
B48	60.4 °C
B2	59.7 °C
B40	60.1 °C
B54	60.1 °C
B30	42 °C
B49	59.9 °C
B45	41.1 °C
B29	61 °C
B35	58.8 °C
B66	60 °C
B67	40.1 °C
B36	61.5 °C
